# Measurements as given in PubChem BioAssay.
# A number with no mark means an inactive call. The list shows a part of the results. The source made the active and inactive calls. Unless noted, no stated cut-off is given here; in the data, active means inhibition above about 20%; inactive means the rest.
# Key:
# [1] = molecular target: Neuropeptide Y receptor type 2 (Homo sapiens) (UniProt P49146); test: NPY-Y2 potentiators or agonists, confirmation, cell-based (AID 1539; in the data active means activation above about 33%); conditions: cell-based NPY-Y2 potentiator/agonist assay; at 3.6 µM; stronger effect = higher value
# Sequence of Neuropeptide Y receptor type 2 (Homo sapiens) (P49146 whole entry, looked up): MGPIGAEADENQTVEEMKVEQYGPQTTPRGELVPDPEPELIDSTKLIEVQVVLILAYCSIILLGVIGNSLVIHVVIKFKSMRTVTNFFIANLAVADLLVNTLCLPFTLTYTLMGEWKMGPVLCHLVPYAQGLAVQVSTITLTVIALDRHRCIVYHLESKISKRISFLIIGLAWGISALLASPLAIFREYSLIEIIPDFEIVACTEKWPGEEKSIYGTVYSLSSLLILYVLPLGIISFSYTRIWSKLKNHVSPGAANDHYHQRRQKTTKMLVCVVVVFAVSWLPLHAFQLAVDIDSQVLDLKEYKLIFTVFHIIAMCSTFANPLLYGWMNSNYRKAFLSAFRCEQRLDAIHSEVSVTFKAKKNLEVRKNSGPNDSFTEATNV
# [2] = molecular target: Neuropeptide Y receptor type 1 (Homo sapiens) (UniProt P25929); test: NPY-Y1 potentiators or agonists, counter-screen for NPY-Y2 potentiator project, cell-based, fluorescence (AID 1651; in the data active means activation above about 45%;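 further: cells stimulated with submaximal NPY then isoproterenol with phosphodiesterase inhibitor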); conditions: Y1 HEK293-CNG cells, membrane potential fluorescence; at 3.6 µM; stronger effect = higher value
# Sequence of Neuropeptide Y receptor type 1 (Homo sapiens) (P25929 whole entry, looked up): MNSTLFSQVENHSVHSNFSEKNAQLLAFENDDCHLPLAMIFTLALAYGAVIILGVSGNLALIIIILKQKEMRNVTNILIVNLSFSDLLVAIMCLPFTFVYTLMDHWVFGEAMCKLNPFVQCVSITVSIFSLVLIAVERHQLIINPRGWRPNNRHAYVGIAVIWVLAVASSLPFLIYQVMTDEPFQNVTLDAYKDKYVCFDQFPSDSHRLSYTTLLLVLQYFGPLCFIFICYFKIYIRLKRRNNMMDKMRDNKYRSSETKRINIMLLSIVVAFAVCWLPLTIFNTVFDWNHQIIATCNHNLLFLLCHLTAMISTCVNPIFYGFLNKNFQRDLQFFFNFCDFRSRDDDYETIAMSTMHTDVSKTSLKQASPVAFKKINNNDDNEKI
# [3] = molecular target: Neuropeptide Y receptor type 1 (Homo sapiens) (UniProt P25929); test: NPY-Y1 direct agonists, selectivity assay for NPY-Y2 potentiator project, cell-based, fluorescence (AID 1702;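 active means activation above the mean of DMSO-only control wells plus 3 SD, cut at about 18% in these data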;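 further: cells stimulated with 1 µM isoproterenol plus the PDE inhibitor Ro 20-1724; 0% = isoproterenol with DMSO and no NPY and 100% = 40 nM NPY; Y1 agonists lower the membrane potential dye signal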); conditions: HEK293 Y1-CNGC, membrane potential fluorescence, agonism; at 3.6 µM; stronger effect = higher value
# [4] = CNGC cAMP sensor activity inhibitors, counter-screen for NPY-Y2 potentiator project, cell-based, HEK293-CNG parental, membrane potential fluorescence (AID 1703;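 active means inhibition above the control-well mean plus 3 SD of those wells, cut at about 22% in these data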;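 further: 0% = DMSO with isoproterenol and 100% = DMSO without isoproterenol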); conditions: isoproterenol cAMP, at 3.6 µM, stronger effect = higher value
# [5] = molecular target: Neuropeptide Y receptor type 2 (Homo sapiens) (UniProt P49146); test: NPY-Y2 direct agonists, counter-screen for NPY-Y2 potentiator project, cell-based, fluorescence (AID 1710;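 active means activation above the mean of solvent-only control wells plus 3 SD, cut at about 10% in these data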;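 further: cells stimulated by isoproterenol with no NPY added so direct agonism is tested; 0% = DMSO with isoproterenol alone and 100% = NPY at EC100 plus isoproterenol; agonism lowers probe fluorescence through less cAMP and CNG channel opening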); conditions: HEK293 Y2/CNGC cells, membrane potential fluorescence, agonist mode; at 3.6 µM; stronger effect = higher value
# [6] = growth loss of phage-infected E. coli expressing H. pylori AddAB, confirmation, AddAB inhibitor project, absorbance, E. coli V3065, T4 phage, triplicate (AID 488942;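 active means mean inhibition above a set limit taken from the earlier primary screen, cut at about 13% in these data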;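 further: higher means less bacterial growth since AddAB block lets phage replicate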); conditions: OD, at 11.9 µM, stronger effect = higher value, T4 phage with gene 2 nonsense mutations
# [7] = growth loss of RecBCD+ E. coli with mutant T4 phage, counter-screen for AddAB inhibitor project, absorbance, V66 E. coli (AID 488955;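 active means mean inhibition above the mean of solvent-only control wells plus 3 SD, cut at about 4% in these data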;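 further: optical density read after an 18 h incubation at 37 °C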); conditions: OD growth, at 11.9 µM, stronger effect = higher value
# [8] = bacterial viability inhibition counter-screen, confirmation, counter-screen for AddAB inhibitor project, absorbance (AID 488956; in the data active means inhibition above about 25%); conditions: absorbance (AddAB counterscreen), at 11.9 µM, stronger effect = higher value
# [9] = molecular target: Nuclear receptor coactivator 3 (Homo sapiens) (UniProt Q9Y6Q9); test: SRC3 coactivator transcriptional activity inhibitors, confirmation, cell-based, luminescence, quadruplicate (AID 588792;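 active means mean inhibition over 43.08%, the solvent-only control mean plus 3 SD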;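 further: 0% = DMSO treated cells and 100% = gossypol at 36 µM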); conditions: HEK293 GAL4-SRC3 luciferase reporter, at 3.6 µM, stronger effect = higher value
# [10] = tested on: transactivating tegument protein VP16 (Human herpesvirus 1), Gal4-VP16 luciferase reporter; test: VP16 transactivation inhibitors, counter-screen for SRC3 inhibitor project, cell-based, luminescence, high throughput (AID 588794; in the data active means inhibition above about 30%); conditions: mammalian cells, VP16-driven luciferase reporter luminescence; at 3.6 µM; stronger effect = higher value
# [11] = molecular target: Nuclear receptor coactivator 1 (Homo sapiens) (UniProt Q15788); test: SRC1 coactivator transcriptional activity inhibitors, confirmation, cell-based, luminescence, quadruplicate (AID 588820;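 active means mean inhibition above 46.68%, the untreated control wells mean plus 3 SD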;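 further: 0% = DMSO wells and 100% = gossypol 36 µM treated wells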); conditions: HEK293 GAL4-SRC1 luciferase reporter, at 3.6 µM, stronger effect = higher value
# [12] = VP16 transactivation inhibitors, counter-screen for SRC1 inhibitor project, cell-based, luminescence, high throughput (AID 588824; in the data active means inhibition above about 25%); conditions: cell-based VP16 transactivation luciferase luminescence; at 3.6 µM; stronger effect = higher value
# [13] = molecular target: Photoreceptor-specific nuclear receptor (Homo sapiens) (UniProt Q9Y5X4); test: NR2E3 agonist confirmation in cells, cell-based, luminescence, CHO-S two-hybrid (AID 624378;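 active means average inhibition above a cutoff equal to the mean inhibition of all tested compounds plus one SD, cut at about 70% in these data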;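 further: 0% = DMSO in NR2E3 cells and 100% = DMSO in cells lacking NR2E3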); conditions: CHO-S mammalian two-hybrid NR2E3-NCOR, luciferase luminescence; at 3.98 µM; stronger effect = higher value
# Sequence of Photoreceptor-specific nuclear receptor (Homo sapiens) (Q9Y5X4 whole entry, looked up, the tested form may be a part): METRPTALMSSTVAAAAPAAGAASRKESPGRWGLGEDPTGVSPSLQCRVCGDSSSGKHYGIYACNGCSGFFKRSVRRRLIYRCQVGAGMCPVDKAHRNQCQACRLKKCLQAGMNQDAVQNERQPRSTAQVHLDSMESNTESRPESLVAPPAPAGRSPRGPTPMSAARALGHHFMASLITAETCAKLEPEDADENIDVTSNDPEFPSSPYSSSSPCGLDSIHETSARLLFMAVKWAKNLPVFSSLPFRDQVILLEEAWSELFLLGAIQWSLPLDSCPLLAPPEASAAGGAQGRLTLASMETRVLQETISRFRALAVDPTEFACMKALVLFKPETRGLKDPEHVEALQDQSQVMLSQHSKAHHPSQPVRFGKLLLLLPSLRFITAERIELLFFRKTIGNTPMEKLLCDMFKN
# [14] = GAL4-VP16 reporter modulators, confirmation, counter-screen for NR2E3 agonist project, cell-based, luminescence, CHO-S, high throughput (AID 624379;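 active means mean inhibition above a cutoff equal to the average over all tested compounds plus one standard deviation, cut at about 70% in these data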;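 further: 0% = DMSO with VP16-transfected cells and 100% = DMSO with cells lacking VP16; higher means less reporter light so more repression of VP16 activity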); conditions: CHO-S GAL4-VP16 luciferase reporter, at 3.98 µM, stronger effect = higher value
# [15] = StAR promoter reporter inhibitors, counter-screen for LRH-1 inverse agonist project, cell-based, luminescence, high throughput (AID 651611; in the data active means inhibition above about 28%); conditions: StAR promoter luciferase reporter counterscreen, at 3.6 µM, stronger effect = higher value
# [16] = molecular target: Nuclear receptor subfamily 5 group A member 2 (Homo sapiens) (UniProt O00482); test: LRH-1 (NR5A2) inverse agonists, retest, confirmation, cell-based, luminescence (AID 651613; in the data active means inhibition above about 42%;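 further: HEK293T cells co-transfected with LRH-1 and StAR promoter luciferase reporter; 0% = vehicle wells and 100% = parental cells lacking receptor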); conditions: cell-based LRH-1 luciferase reporter, inverse agonism; at 3.6 µM; stronger effect = higher value
# [17] = molecular target: Steroidogenic factor 1 (Homo sapiens) (UniProt Q13285); test: SF1 (NR5A1) inverse agonists, counter-screen for LRH-1 inverse agonist project, cell-based, luminescence, high throughput (AID 651614; in the data active means inhibition above about 44%;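 further: cells cotransfected with StAR promoter reporter and SF1 expression vector; 0% = vehicle on cells with receptor and 100% = vehicle on cells lacking receptor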); conditions: cell-based SF1 luciferase reporter, at 3.6 µM, stronger effect = higher value
# [18] = VP16 transactivation reporter inhibitors, counter-screen for LRH-1 inverse agonist project, cell-based, luminescence, high throughput (AID 651615; in the data active means inhibition above about 33%); conditions: Gal4-VP16 luciferase reporter cells, at 3.6 µM, stronger effect = higher value
# [19] = growth loss of phage-infected RecBCD+ E. coli, confirmation, RecBCD inhibitor project, absorbance, E. coli V66, T4 gene 2 phage (AID 651982;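 active means mean inhibition over triplicates exceeding the hit threshold derived in the original primary screen, cut at about 11% in these data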); conditions: E. coli V66 + T4 2- phage, growth OD; at 11.9 µM; stronger effect = higher value
# [20] = E. coli viability inhibition, counter-screen for RecBCD inhibitor project, absorbance, high throughput (AID 651983); conditions: absorbance (OD) growth, at 11.9 µM, stronger effect = higher value;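 further: E. coli strain V66 grown with compound alone and no phage infection; 0% = bacteria with DMSO vehicle only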
# [21] = growth loss of phage-infected AddAB-carrying E. coli, confirmation, counter-screen for RecBCD inhibitor project, absorbance, E. coli V3065, T4 phage (AID 651984;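 active means mean inhibition above the solvent-only control wells' mean plus 3 SD, cut at about 22% in these data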;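 further: higher means less bacterial growth from phage killing when AddAB is blocked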); conditions: E. coli expressing H. pylori AddAB + T4 phage, OD growth; at 11.9 µM; stronger effect = higher value; gene 2 mutant T4, recBCD-deleted host
# [22] = Gal4-VP16 luciferase reporter inhibitors, counter-screen for COUP-TFII antagonist project, cell-based, luminescence, HEK293 (AID 687007; in the data active means inhibition above about 13%); conditions: at 8.5 µM, stronger effect = higher value
# [23] = molecular target: COUP transcription factor 2 (Homo sapiens) (UniProt P24468); test: NR2F2 transcriptional activity inhibitors, confirmation, cell-based, luciferase reporter, HEK293, triplicate (AID 687008;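 active means mean inhibition over three repeats above a set limit taken from the earlier primary screen, cut at about 38% in these data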;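 further: 100% = cells given the luciferase reporter alone without the COUP-TF2 vector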); conditions: HEK293 NGFI-A luciferase reporter, luminescence; at 8.5 µM; stronger effect = higher value
# [24] = tested on: Fam108b (Abhd17b) serine hydrolase [Mus musculus]; test: mouse Fam108b serine hydrolase inhibitors, confirmation, counter-screen for RBBP9 inhibitor project, biochemical, fluorescence polarization, triplicate (AID 1978;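 active means inhibition above a limit from the primary screen, the mean over all compounds plus 3 SD, cut at about 19% in these data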;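 further: 0% = median of active Fam108b wells and 100% = catalytically dead S170A mutant; inhibitors free the probe so polarization falls as inhibition rises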); conditions: recombinant Fam108b, FP-Rh probe fluorescence polarization; at 9.51 µM; stronger effect = higher value
# [25] = molecular target: Bcl-2-like protein 1 (Homo sapiens) (UniProt Q07817); test: Bcl-xL inhibitors blocking Bim BH3 binding, confirmation, counter-screen for MCL1 inhibitor project, biochemical, fluorescence polarization (AID 2166;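 active means inhibition above a cutoff equal to the mean inhibition of all tested compounds plus 3 SD, cut at about 30% in these data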); conditions: GST-Bcl-xL / FITC-Bim BH3 peptide FP binding; at 10.9 µM; stronger effect = higher value
# Sequence of Bcl-2-like protein 1 (Homo sapiens) (Q07817 whole entry, looked up): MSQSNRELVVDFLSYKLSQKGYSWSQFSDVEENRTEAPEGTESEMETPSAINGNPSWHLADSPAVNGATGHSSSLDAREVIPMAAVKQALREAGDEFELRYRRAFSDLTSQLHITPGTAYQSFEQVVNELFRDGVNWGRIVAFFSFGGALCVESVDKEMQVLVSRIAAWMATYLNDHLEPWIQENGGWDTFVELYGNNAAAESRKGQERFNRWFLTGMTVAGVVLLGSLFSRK
# [26] = molecular target: Induced myeloid leukemia cell differentiation protein Mcl-1 (Homo sapiens) (UniProt Q07820); test: inhibitors of MCL1 binding to BIM-BH3, confirmation, biochemical, fluorescence polarization, triplicate (AID 2168;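 active means inhibition above the average of all tested compounds plus 3 SD, cut at about 40% in these data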;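 further: 0% = DMSO wells and 100% = unlabeled Bim-BH3 control peptide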); conditions: GST-MCL1 / FITC-Bim-BH3 fluorescence polarization; at 10.9 µM; stronger effect = higher value
# Sequence of Induced myeloid leukemia cell differentiation protein Mcl-1 (Homo sapiens) (Q07820 whole entry, looked up): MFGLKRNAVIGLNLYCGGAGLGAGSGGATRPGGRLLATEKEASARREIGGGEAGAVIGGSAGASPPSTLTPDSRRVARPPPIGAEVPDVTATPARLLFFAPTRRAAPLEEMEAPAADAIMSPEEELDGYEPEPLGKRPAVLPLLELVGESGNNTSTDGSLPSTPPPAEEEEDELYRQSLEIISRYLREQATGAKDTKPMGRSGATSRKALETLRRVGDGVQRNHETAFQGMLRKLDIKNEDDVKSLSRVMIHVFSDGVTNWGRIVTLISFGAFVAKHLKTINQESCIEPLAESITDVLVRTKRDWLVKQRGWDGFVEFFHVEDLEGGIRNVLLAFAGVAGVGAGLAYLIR
# [27] = molecular target: Photoreceptor-specific nuclear receptor (Homo sapiens) (UniProt Q9Y5X4); test: NR2E3 agonists, confirmation, biochemical, TR-FRET (AID 2379; in the data active means activation above about 20%); conditions: cell-free NR2E3 corepressor release, 5 h, at 3.98 µM, stronger effect = higher value
# [28] = molecular target: Peroxisome proliferator-activated receptor gamma (Homo sapiens) + Nuclear receptor corepressor 2 (Homo sapiens) (UniProt P37231+Q9Y618); test: agonists of PPARg-NCOR2 corepressor interaction, counter-screen for NR2E3 agonist project, biochemical, TR-FRET (AID 504787); conditions: TR-FRET PPARg-NCOR2 coregulator interaction, at 3.98 µM, stronger effect = higher value;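 further: 0% = DMSO vehicle and 100% = wells without protein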
# Sequence of Peroxisome proliferator-activated receptor gamma (Homo sapiens) + Nuclear receptor corepressor 2 (Homo sapiens) (P37231 whole entry, looked up): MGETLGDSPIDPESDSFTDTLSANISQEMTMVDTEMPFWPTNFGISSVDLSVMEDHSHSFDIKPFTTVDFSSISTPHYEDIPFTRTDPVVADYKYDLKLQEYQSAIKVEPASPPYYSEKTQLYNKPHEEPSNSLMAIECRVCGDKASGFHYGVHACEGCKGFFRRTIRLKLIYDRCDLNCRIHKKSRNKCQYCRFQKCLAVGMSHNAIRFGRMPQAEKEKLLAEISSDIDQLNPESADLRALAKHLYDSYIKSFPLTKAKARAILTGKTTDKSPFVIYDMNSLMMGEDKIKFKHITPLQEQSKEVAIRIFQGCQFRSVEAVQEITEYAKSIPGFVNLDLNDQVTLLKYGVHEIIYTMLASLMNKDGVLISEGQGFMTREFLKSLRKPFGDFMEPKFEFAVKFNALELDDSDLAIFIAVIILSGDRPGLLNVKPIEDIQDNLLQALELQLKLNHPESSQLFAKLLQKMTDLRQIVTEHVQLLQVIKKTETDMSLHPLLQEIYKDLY
# Sequence of Peroxisome proliferator-activated receptor gamma (Homo sapiens) + Nuclear receptor corepressor 2 (Homo sapiens) (Q9Y618 whole entry, looked up): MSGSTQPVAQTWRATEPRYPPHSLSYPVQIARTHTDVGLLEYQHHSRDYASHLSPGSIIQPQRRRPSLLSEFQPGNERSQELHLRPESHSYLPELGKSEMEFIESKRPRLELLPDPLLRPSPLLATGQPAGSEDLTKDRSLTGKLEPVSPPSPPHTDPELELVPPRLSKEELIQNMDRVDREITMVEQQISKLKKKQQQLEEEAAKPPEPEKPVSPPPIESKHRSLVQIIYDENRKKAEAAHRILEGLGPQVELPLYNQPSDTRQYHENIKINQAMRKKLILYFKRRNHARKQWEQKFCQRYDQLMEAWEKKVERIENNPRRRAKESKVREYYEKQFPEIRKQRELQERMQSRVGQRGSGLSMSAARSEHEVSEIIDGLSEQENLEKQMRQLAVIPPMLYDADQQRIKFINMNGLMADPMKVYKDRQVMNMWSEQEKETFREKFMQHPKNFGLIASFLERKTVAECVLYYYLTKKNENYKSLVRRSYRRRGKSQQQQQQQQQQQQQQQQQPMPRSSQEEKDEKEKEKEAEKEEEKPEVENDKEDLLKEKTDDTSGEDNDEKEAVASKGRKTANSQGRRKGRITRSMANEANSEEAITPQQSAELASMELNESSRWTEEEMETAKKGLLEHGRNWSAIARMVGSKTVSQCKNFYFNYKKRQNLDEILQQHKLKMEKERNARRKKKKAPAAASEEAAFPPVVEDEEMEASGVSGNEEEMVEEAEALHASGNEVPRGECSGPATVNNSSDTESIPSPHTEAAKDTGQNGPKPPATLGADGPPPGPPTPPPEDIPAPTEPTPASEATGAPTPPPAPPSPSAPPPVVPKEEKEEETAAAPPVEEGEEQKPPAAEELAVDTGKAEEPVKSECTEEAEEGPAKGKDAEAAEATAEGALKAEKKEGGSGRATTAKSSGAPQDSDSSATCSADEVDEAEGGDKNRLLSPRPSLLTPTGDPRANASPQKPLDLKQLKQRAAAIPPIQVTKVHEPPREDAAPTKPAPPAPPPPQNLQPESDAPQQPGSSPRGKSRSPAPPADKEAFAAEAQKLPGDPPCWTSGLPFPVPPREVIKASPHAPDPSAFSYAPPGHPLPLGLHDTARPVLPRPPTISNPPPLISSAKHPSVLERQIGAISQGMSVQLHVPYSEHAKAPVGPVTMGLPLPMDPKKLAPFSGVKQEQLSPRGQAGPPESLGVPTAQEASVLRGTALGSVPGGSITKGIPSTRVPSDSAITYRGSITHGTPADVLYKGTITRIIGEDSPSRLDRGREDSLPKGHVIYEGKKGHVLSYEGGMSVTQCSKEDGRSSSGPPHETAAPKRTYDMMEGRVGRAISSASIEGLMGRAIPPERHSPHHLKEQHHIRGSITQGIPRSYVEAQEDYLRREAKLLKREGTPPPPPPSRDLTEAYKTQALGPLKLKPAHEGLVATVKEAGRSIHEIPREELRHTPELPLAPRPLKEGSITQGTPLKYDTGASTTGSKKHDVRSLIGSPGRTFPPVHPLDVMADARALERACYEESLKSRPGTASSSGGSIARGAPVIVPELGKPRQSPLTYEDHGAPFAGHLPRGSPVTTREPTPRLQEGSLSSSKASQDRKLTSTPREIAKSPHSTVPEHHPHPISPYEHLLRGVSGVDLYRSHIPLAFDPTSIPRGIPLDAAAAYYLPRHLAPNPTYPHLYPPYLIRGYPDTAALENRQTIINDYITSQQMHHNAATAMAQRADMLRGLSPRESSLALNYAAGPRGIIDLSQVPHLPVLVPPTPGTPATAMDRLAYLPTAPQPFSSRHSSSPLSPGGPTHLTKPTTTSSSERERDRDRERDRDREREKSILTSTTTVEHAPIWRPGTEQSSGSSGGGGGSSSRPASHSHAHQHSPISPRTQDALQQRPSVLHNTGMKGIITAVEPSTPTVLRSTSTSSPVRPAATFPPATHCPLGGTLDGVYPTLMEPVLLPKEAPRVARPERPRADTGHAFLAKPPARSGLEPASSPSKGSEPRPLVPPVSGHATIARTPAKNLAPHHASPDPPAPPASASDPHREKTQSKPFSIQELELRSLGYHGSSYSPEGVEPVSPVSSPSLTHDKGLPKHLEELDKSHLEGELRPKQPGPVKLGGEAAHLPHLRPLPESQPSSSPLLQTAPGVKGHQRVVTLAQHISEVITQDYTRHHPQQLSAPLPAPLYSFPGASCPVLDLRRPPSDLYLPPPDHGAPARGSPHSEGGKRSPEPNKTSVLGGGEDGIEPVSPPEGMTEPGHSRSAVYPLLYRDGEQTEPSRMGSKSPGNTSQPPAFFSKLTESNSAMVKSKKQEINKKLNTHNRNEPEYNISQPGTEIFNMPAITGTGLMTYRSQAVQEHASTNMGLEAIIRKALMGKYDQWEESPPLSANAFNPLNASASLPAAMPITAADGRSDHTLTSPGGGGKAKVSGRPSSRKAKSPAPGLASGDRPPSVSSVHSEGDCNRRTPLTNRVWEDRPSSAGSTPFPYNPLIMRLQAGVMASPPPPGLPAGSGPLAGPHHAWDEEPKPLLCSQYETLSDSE
# [29] = molecular target: Protein-arginine deiminase type-4 (Homo sapiens) (UniProt Q9UM07); test: human PAD4 inhibitors, confirmation, biochemical, fluorescence polarization (AID 488796;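 active means mean inhibition across replicates above the hit cutoff set by the earlier primary screen, cut at about 15% in these data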;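 further: inhibitors block active-site labeling by the probe so polarization falls; 0% = PAD4 with probe and DMSO and 100% = probe without PAD4 enzyme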); conditions: recombinant PAD4, RCA probe fluorescence polarization; at 6.36 µM; stronger effect = higher value
# [30] = molecular target: Serine protease HTRA1 (Homo sapiens) (UniProt Q92743); test: HTRA1 protease inhibitors, retest, confirmation, biochemical, fluorescence polarization (AID 540248;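 active means mean inhibition over three repeats above a set limit taken from the earlier primary screen, cut at about 37% in these data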;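 further: 0% = HTRA1 with DMSO and 100% = wells lacking HTRA1; inhibitors block probe binding so polarization drops and inhibition rises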); conditions: recombinant HTRA1, FP-rhodamine activity-based probe, at 5.96 µM, stronger effect = higher value
# [31] = molecular target: (Lyso)-N-acylphosphatidylethanolamine lipase (Mus musculus) (UniProt Q8VD66); test: ABHD4 inhibitors, retest, confirmation, biochemical, fluorescence polarization, mouse (AID 720658;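 active means mean inhibition across replicates above the hit cutoff set in the primary screen, cut at about 30% in these data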;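 further: 0% = wild-type ABHD4 with DMSO and 100% = catalytically dead S159A mutant with DMSO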); conditions: purified mABHD4, FP-Rh probe fluorescence polarization; at 8.92 µM; stronger effect = higher value
# [32] = molecular target: Oxysterols receptor LXR-beta (Homo sapiens) (UniProt P55055); test: LXR agonists, Gal4 luciferase reporter, confirmation, counter-screen for hcDAF-12 agonist project, cell-based, luminescence, HEK293, H. contortus campaign (AID 743027;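 active means mean percent activation of the reporter above a cutoff set as the average over tested compounds plus their standard deviation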); conditions: HEK293 Gal4-LXR tk-luc reporter, 24 h, at 6.8 µM, stronger effect = higher value, normalized: DMSO 0%, positive control 100%
# [33] = tested on: Nuclear hormone receptor DAF-12 (Haemonchus contortus); test: H. contortus DAF-12 receptor agonists, confirmation, cell-based, luminescence, HEK293, lit1-tk-luc, triplicate (AID 743032;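 active means mean activation across triplicate tests above the threshold derived from the earlier primary screen, cut at about 5.5% in these data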;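 further: 0% = DMSO only wells and 100% = 3 µM Δ7-dafachronic acid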); conditions: HEK293 hcDAF-12 lit1-tk-luc reporter, at 6.8 µM, stronger effect = higher value, % of Δ7-dafachronic acid response
# [34] = molecular target: Galanin receptor type 2 (Homo sapiens) (UniProt O43603); test: GALR2 antagonists, retest of hits, confirmation, cell-based (AID 866; in the data active means inhibition above about 27%;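 further: cells stimulated with galanin at about its EC80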); conditions: GALR2-expressing cells, antagonist mode, at 4 µM, stronger effect = higher value
# [35] = inhibitors of NFAT-driven beta-lactamase reporter, confirmation, counter-screen for GALR2 antagonist project, CHO NFAT-bla cells, FRET readout (AID 867;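 active means inhibition above the mean inhibition across tested compounds plus 3 SD, cut at about 27% in these data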;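 further: 0% = 500 nM thapsigargin stimulated wells and 100% = unstimulated BSA only wells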); conditions: thapsigargin-stimulated, at 4.2 µM, stronger effect = higher value
# [36] = molecular target: Protein phosphatase methylesterase 1 (Homo sapiens) (UniProt Q9Y570); test: PME-1 inhibitor activity retest, confirmation, biochemical, fluorescence polarization, FP-Rh probe, triplicate (AID 2171;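 active means inhibition above the hit cutoff set in the earlier primary screen, cut at about 27% in these data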;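 further: 0% = enzyme with DMSO and 100% = wells lacking PME-1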); conditions: recombinant PME-1, FP-Rh probe fluorescence polarization; at 5.9 µM; stronger effect = higher value
structure (smiles),measurement,setting,value
O=C(CC(O)(C(F)(F)F)C(F)(F)F)Nc1ccc(Cl)c(Cl)c1,activation,[1],17%
same,activation,[2],-22.8%
same,activation,[3],-13.7%
same,inhibition,[4],-7.55%
same,activation,[5],11.5% (active)
same,inhibition,[6],16.9% (active)
same,inhibition,[7],21.6% (active)
same,inhibition,[8],16.9%
same,inhibition,[9],58.7% (active)
same,inhibition,[10],65.2% (active)
same,inhibition,[11],46.4%
same,inhibition,[12],74.2% (active)
same,inhibition,[13],99.8% (active)
same,inhibition,[14],89.7% (active)
same,inhibition,[15],74.3% (active)
same,inhibition,[16],102% (active)
same,inhibition,[17],90.4% (active)
same,inhibition,[18],88.5% (active)
same,inhibition,[19],16.8% (active)
same,inhibition,[20],20.4% (active)
same,inhibition,[21],22.1% (active)
same,inhibition,[22],20.4% (active)
same,inhibition,[23],62.1% (active)
CSc1c(SCc2ccccc2)cnn(Cc2ccccc2)c1=O,inhibition,[24],0.05%
same,inhibition,[25],-5.91%
same,inhibition,[26],-3.67%
O=C(Oc1ccccc1)Oc1ccc2c(c1)oc(=O)c1ccccc12,activation (reported as inhibition),[27],1.72%
same,inhibition,[28],6.42%
CC(=O)c1sc2nc(SCC(=O)N3CCCCC3)[nH]c(=O)c2c1C,activation (reported as inhibition),[27],17.4%
same,inhibition,[28],21.1% (active)
Nc1ccc(Nc2ccccc2)cc1,inhibition,[29],6.93%
same,inhibition,[30],54.5% (active)
same,inhibition,[31],36.4% (active)
CC(=O)n1c(C=Nc2ccccc2)c(O)c2ccccc21,activation,[32],0.1%
same,activation,[33],4.63%
O=C(Nc1ccccc1)c1nnsc1S(=O)(=O)c1ccc(Cl)cc1,inhibition,[34],45.8% (active)
same,inhibition,[35],66.7% (active)
Cc1ccc(/C=N/NC(=O)COc2ccccc2-c2ccccc2)cc1,inhibition,[25],-0.45%
same,inhibition,[26],-3.63%
COc1ccc(C(=O)Nc2ccccc2C(=O)N/N=C/c2ccc(O)c(OC)c2)cc1,inhibition,[36],28.2% (active)
Cc1cccc(NC(=O)c2ccc([N+](=O)[O-])o2)c1,inhibition,[6],98% (active)
same,inhibition,[7],11.9% (active)
same,inhibition,[8],34.5% (active)
same,inhibition,[19],7.5%
same,inhibition,[20],8.19%
same,inhibition,[21],66.8% (active)
